# “And” between values parts separate entries of the source, which are not always exact repeats. Equal values may be shown once. A number with no mark means an inactive call. Results filed as inconclusive are left out. Where a call stands in place of a potency, no number is given. The source made the active and inactive calls. Calls follow the shape of the dose curve; as a rule, active = well fitted curve in the direction sought with a large enough effect in the repeat runs; inconclusive = weak or mixed curves; inactive = no such curve, though single readings can be large; an effect the other way counts as inactive or inconclusive.
# Assays:
# [1] = Caspase-3/7 induction in HepG2 cells by small molecules, qHTS assay (AID 1346978); also: nearly all actives have a fitted effect of over 15% in size; also: potency is read from the fitted curve at half-maximal effect
# Method in brief: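 Caspase-3/7 induction was measured by Caspase-Glo 3/7 luminescence (30 min, room temperature) after a 17 hr compound exposure of wild-type HepG2 cells seeded at 2,000 per well and pre-incubated 5 hr.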
# [2] = Caspase-3/7 induction in CHO-K1 cells by small molecules, qHTS assay (AID 1346980); also: nearly all actives have a fitted effect of over 15% in size; also: potency is read from the fitted curve at half-maximal effect
# Method in brief: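 Luminescent Caspase-Glo 3/7 read (30min, room temperature) quantified apoptosis induction. Cells were wild-type CHO-K1, treated with compound for 17hr at 37 C and 5% CO2.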
# [3] = target: Nuclear receptor subfamily 1 group I member 2 (Homo sapiens) (UniProt O75469); test: Human pregnane X receptor (PXR) small molecule agonists, qHTS assay (AID 1346982); also: nearly all actives have a fitted effect of over 35% in size; also: potency is read from the fitted curve at half-maximal effect
# Method in brief: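 PXR-Luc HepG2 reporter cells (CYP3A4-driven luciferase) in 5% charcoal-stripped FBS medium, plated 5 h before compound addition, then treated 24 h at 37C. Luciferase read by ONE-Glo luminescence after 30 min at room temperature.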
# [4] = target: Cytochrome P450 2D6 (Homo sapiens) (UniProt P10635); test: Cytochrome P450 Family 2 Subfamily D Member 6 (CYP2D6) small molecule antagonists: luciferase reporter qHTS assay (AID 1671196); also: nearly all actives have a fitted effect of over 50% in size; also: potency is read from the fitted curve at half-maximal effect
# Method in brief: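 Cell-free P450-Glo system: CYP2D6 with proluciferin substrate was pre-incubated with compound for 10 min, then reacted with NADPH regeneration for 1 h at room temperature. Luciferin product was detected after 20 min, and data were reported as relative luminescence units.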
# [5] = Caspase-3/7 induction in HepG2 cells by small molecules, qHTS cell viability counter screen (AID 1346981); also: nearly all actives have a fitted effect of over 30% in size; also: potency is read from the fitted curve at half-maximal effect
# Method in brief: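 Wild-type HepG2 cells, 2,000/well, settled 5 hr at 37 C, 5% CO2 before compound addition. Viability read by CellTiter-Fluor fluorescence, reagent added after 16 hr compound exposure, then 1 hr at 37C, in the same wells as the caspase read.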
# [6] = target: Nuclear receptor subfamily 1 group I member 2 (Rattus norvegicus) (UniProt Q9R1A7); test: Rat pregnane X receptor (rPXR) activation by small molecules, qHTS assay (AID 1346983); conditions: rPXR luciferase reporter cells, One-Glo luminescence, 24 h; max activation: hits give high values; also: nearly all actives have a fitted effect of over 20% in size
# Method in brief: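 Luminescent readout (One-Glo luciferase, 30 min room temperature) followed 24 hr compound treatment at 37 C of rPXR cells plated 2,000 per well and preincubated 5hr; qHTS format with compounds delivered in DMSO.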
# [7] = target: Nuclear receptor subfamily 1 group I member 2 (Homo sapiens) (UniProt O75469); test: Human pregnane X receptor (PXR) activation by small molecules, qHTS assay (AID 1346985); also: nearly all actives have a fitted effect of over 40% in size
# Method in brief: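 DPX-2 cells (HepG2 co-transfected with a PXR response element and a CYP3A4-promoter luciferase construct) were seeded at 2,000 per well, rested 5 hr at 37C, then exposed to DMSO-dissolved compounds for 24 hr. Activation was read as luciferase luminescence.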
# [8] = Caspase-3/7 induction in CHO-K1 cells by small molecules, qHTS cell viability counter screen (AID 1346979); also: potency is read from the fitted curve at half-maximal effect; nearly all actives have a fitted effect of over 35% in size
# Method in brief: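 Following a 5hr settling period, CHO-K1 cells at 1,500 per well received DMSO-dissolved compounds. Cell viability was quantified 16hr later by CellTiter-Fluor fluorescence, measured after 1hr with reagent at 37C.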
# [9] = target: Nuclear receptor subfamily 1 group I member 2 (Homo sapiens) (UniProt O75469); test: CYP3A4 induction through human pregnane X receptor (PXR) by small molecules, qHTS assay (AID 1346984); also: nearly all actives have a fitted effect of over 40% in size
# Method in brief: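 DPX-2 HepG2 cells carrying a PXR response element and CYP3A4-promoter luciferase construct, treated with compounds 24 hr at 37C. Then P450-Glo CYP3A4 Luciferin-IPA substrate (3uM final) for 3 hr at 37C, One-Glo added, luminescence read.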
# Chain of Cytochrome P450 2D6 (Homo sapiens) (P10635 whole entry, looked up): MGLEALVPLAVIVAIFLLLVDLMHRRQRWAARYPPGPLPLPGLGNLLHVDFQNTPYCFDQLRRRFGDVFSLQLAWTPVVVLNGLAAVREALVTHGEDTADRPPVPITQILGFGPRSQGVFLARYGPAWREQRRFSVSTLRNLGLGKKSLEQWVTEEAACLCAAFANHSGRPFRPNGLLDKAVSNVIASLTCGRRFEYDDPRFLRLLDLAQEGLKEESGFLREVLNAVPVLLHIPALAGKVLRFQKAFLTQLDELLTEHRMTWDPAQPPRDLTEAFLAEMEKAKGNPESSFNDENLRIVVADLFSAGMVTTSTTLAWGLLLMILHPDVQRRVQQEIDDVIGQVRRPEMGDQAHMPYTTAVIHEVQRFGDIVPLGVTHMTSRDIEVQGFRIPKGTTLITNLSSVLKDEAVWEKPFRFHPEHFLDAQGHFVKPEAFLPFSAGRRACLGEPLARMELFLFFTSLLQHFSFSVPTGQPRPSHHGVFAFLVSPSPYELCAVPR
# Chain of Nuclear receptor subfamily 1 group I member 2 (Homo sapiens) (O75469 whole entry, looked up): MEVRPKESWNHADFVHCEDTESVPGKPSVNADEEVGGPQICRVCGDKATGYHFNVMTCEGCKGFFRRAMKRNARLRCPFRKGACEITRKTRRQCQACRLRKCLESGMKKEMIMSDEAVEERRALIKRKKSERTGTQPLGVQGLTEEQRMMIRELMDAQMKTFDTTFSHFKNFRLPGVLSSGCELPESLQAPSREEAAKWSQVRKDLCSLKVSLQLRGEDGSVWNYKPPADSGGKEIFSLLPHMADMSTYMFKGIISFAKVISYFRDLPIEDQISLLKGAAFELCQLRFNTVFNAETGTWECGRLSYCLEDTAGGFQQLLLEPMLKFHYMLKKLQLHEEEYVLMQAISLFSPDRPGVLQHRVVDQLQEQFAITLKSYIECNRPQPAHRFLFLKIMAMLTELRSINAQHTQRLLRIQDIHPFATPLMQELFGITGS
# Chain of Nuclear receptor subfamily 1 group I member 2 (Rattus norvegicus) (Q9R1A7 whole entry, looked up): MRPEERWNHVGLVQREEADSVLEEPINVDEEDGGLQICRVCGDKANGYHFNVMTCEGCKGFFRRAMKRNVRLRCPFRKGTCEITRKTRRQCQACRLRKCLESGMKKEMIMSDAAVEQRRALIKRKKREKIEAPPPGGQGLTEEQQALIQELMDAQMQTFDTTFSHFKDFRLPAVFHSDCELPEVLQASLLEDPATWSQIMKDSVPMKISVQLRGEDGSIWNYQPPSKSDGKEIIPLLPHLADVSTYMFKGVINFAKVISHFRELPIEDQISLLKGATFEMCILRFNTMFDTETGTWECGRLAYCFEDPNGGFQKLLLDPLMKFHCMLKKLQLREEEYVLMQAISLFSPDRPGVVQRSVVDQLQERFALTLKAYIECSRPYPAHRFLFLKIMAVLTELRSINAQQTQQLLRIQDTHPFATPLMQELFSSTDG
smiles,measurement,setting,value
CCN(CCC#N)c1ccc(N=Nc2c(Cl)cc([N+](=O)[O-])cc2Cl)cc1,Potency,[1],inactive
same,Potency,[2],inactive
same,Potency,[3],12.2 µM (active)
same,Potency,[4],inactive
Oc1ccc(N=Nc2ccccc2)cc1,Potency,[1],inactive
same,Potency,[2],inactive
same,Potency,[5],55.2 µM (active)
same,Potency,[3],34.8 µM (active)
Cc1cc(=O)oc2cc(N(C)C)ccc12,Potency,[1],inactive
same,Potency,[2],inactive
same,Potency,[3],48.6 µM (active)
CC(C)c1ccc2c(c1)CC[C@H]1[C@](C)(CN)CCC[C@]21C,Potency,[3],19.3 µM (active)
same,Potency,[4],1.26 µM (active)
C/C=C1/C(=O)C[C@H]2[C@@H]3CCC4=CC(=O)CC[C@]4(C)[C@H]3CC[C@]12C,Potency,[2],inactive
same,Potency,[4],inactive
O=C1Cc2cc(CCN3CCN(c4nsc5ccccc45)CC3)c(Cl)cc2N1,Potency,[1],inactive
same,Potency,[2],inactive
same,Potency,[5],inactive
same,max activation,[6],-10.8%
same,Potency,[7],inactive
same,Potency,[4],inactive
CCCCN1C(=O)[C@@H]([C@H](O)C2CCCCC2)NC(=O)C12CCN(Cc1ccc(Oc3ccc(C(=O)O)cc3)cc1)CC2,Potency,[8],61.1 µM (active)
same,Potency,[2],inactive
same,Potency,[5],30.6 µM (active)
same,Potency,[3],inactive
same,Potency,[4],inactive
Nc1ccc2c3c(cccc13)-c1ccccc1-2,Potency,[2],inactive
same,Potency,[3],27.6 µM (active)
same,Potency,[4],inactive
C[C@@H](NCCCc1cccc(C(F)(F)F)c1)c1cccc2ccccc12,Potency,[9],inactive
same,Potency,[4],0.0389 µM (active)
Nc1c2ccccc2nc2ccccc12,Potency,[1],21.4 µM (active) and 11.9 µM (active)
same,Potency,[2],12 µM (active)
same,Potency,[5],inactive
same,Potency,[4],700 nM (active) and 11 µM (active)
OCc1c[nH]c2ccccc12,Potency,[1],inactive
same,Potency,[2],inactive
same,Potency,[3],24.3 µM (active)
c1cc(C(c2ccc(OCC3CO3)cc2)c2ccc(OCC3CO3)cc2)ccc1OCC1CO1 (centres undefined),Potency,[1],inactive
same,Potency,[8],61.1 µM (active)
same,Potency,[3],27.3 µM (active)
same,Potency,[4],inactive
CC(C)n1nc(-c2cc3cc(O)ccc3[nH]2)c2c(N)ncnc21,Potency,[1],29.8 µM (active)
same,Potency,[8],1.06 µM (active)
same,Potency,[3],3.76 µM (active)
same,Potency,[4],30.9 µM (active)
CCCCC(CC)COP(=O)(O)OCC(CC)CCCC (centres undefined),Potency,[1],inactive
same,Potency,[2],inactive
same,Potency,[5],inactive
same,Potency,[3],61.3 µM (active) and 54.5 µM (active)
same,Potency,[4],50.2 µM (active)
CN(C)CCCOC1(Cc2ccccc2)CCCCCC1,Potency,[1],inactive
same,Potency,[2],inactive
same,Potency,[5],inactive
same,Potency,[4],1.55 µM (active)
CCOc1ccc2nc3cc(N)ccc3c(N)c2c1,Potency,[1],inactive
same,Potency,[2],inactive
same,Potency,[3],inactive
same,max activation,[6],1.69%
same,Potency,[9],inactive
same,Potency,[7],inactive
same,Potency,[4],15.5 µM (active)
Cc1[nH]cnc1C[C@H]1CCc2c(C)c3ccccc3n2C1=O,Potency,[8],47.4 µM (active)
same,Potency,[2],inactive
same,Potency,[3],59.6 µM (active)
same,Potency,[4],4.37 µM (active)
O=C(OCC1CO1)C1CCCCC1C(=O)OCC1CO1 (centres undefined),Potency,[1],inactive
same,Potency,[2],inactive
same,Potency,[4],inactive
C/C(=C(/OCCOc1ccc(Cl)cc1)c1ccc(Cl)cc1Cl)n1ccnc1,Potency,[1],inactive
same,Potency,[2],inactive
same,Potency,[5],inactive
same,Potency,[3],10.6 µM (active)
same,Potency,[4],1.55 µM (active)
